Experiment in all cases: PBM binding z-score (relative to random genomic background probes); higher = stronger binding; sequences stand for … in GC…GCGATTGACAGCGTAGAATGAAGG
Assay [1] concerns FXR:RXRa (NR concentration 270 nM, RXRa partner concentration 90 nM). The method, boiled down:
(§1)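 On custom Agilent 4×180K arrays, double-stranded probes with 34-nt variable regions carried direct-repeat seeds, single-nucleotide variants, half-site ablations or random human genomic background. Ligand-free nuclear receptor dimers were applied for 1 h, and binding was read with antibodies against each partner (one per run). Binding z-scores come from regression-normalized fluorescence, with the random background probes as reference.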

Assay [2] relates to LXRa:RXRa (NR concentration 270 nM, RXRa partner concentration 90 nM). In outline: as §1
The test system of assay [3] is LXRa homodimer (NR concentration 270 nM). In outline:
as §1

The test system of assay [4] is LXRb:RXRa (NR concentration 270 nM, RXRa partner concentration 90 nM). In outline: as §1
In assay [5] the test system is LXRb homodimer (NR concentration 270 nM). The method, boiled down: as §1
The subject of assay [6] is PPARa:RXRa (NR concentration 270 nM, RXRa partner concentration 90 nM). In outline: as §1
For assay [7], the system named is PPARg:RXRa (NR concentration 180 nM, RXRa partner concentration 90 nM). In outline:
as §1

Assay [8] relates to PPARg:RXRa 270nM:90nM, anti-RXR (NR concentration 270 nM, RXRa partner concentration 90 nM). The method, boiled down: as §1
The test system of assay [9] is PPARg:RXRa 30nM:10nM, anti-RXR (NR concentration 30 nM, RXRa partner concentration 10 nM). In outline: as §1
The subject of assay [10] is PPARg:RXRa 90nM:30nM, anti-RXR (NR concentration 90 nM, RXRa partner concentration 30 nM). The method, boiled down:
as §1

In assay [11] the test system is PPARg:RXRa DBDmut IVT, anti-RXR (DBD mutation: RXRa K156A/R161A, NR concentration 270 nM, RXRa partner concentration 90 nM). The method, boiled down:
as §1

Assay [12] concerns PPARg:RXRa IVT, anti-PPARg (NR concentration 270 nM, RXRa partner concentration 90 nM). The method, boiled down: as §1
For assay [13], the system named is PPARg DBDmut:RXRa IVT, anti-PPARg (DBD mutation: PPARg1 K132A/R137A, NR concentration 270 nM, RXRa partner concentration 90 nM). In outline:
as §1

Assay [14] relates to PPARg DBDmut IVT, anti-PPARg (DBD mutation: PPARg1 K132A/R137A, NR concentration 270 nM). In outline: as §1
For assay [15], the system named is PPARg homodimer (NR concentration 180 nM). The method, boiled down:
as §1

The subject of assay [16] is PXR:RXRa (NR concentration 270 nM, RXRa partner concentration 90 nM). The method, boiled down: as §1
The test system of assay [17] is PXR homodimer (NR concentration 270 nM). The method, boiled down: as §1
Assay [18] relates to RARa:RXR (NR concentration 270 nM, RXRa partner concentration 90 nM). The method, boiled down: as §1
For assay [19], the system named is RARa homodimer (NR concentration 270 nM). In outline: as §1
Assay [20] has as its system RARb:RXRa (NR concentration 270 nM, RXRa partner concentration 90 nM). In outline: as §1

From the supplement of paper PMC6555819 come the findings set out here.

For AATACAGGGTCATCGAAGGCCAGAGTACGCACAG, the PBM binding z-score is 6.84 in assay [1]; 6.3 in assay [2]; 1.75 in assay [3]; 4.59 in assay [4]; 1.53 in assay [5]; 5.67 in assay [6]. For the same sequence, the PBM binding z-score in [7] was 6.5; in assay [8], 6.11; in [9], 2.56; in assay [10] it was 4.66; in assay [11], 2.6; in [12] it was 4.19. The PBM binding z-score in [13] worked out at 1.28; in assay [14] it was 0.988; in assay [15], 2.16; in [16], 5.22; in assay [17] it was 0.967; in assay [18], 4.45. For the same sequence, the PBM binding z-score in assay [19] was 0.641; in assay [20], 4.32.
Regarding GCATATAGGAAATACAAGGTGAAAGTCCGATTGT, the PBM binding z-score in assay [1] was -0.0334; in assay [2] it was -0.148; in assay [3] it was -0.095; in assay [4], 0.0762; in assay [5] it was -0.434; in assay [6], 0.727. Further, the PBM binding z-score in assay [7] is 0.752; in [8], 0.734; in assay [9], -0.0341; in assay [10], 0.81; in [11], -0.0437; in assay [12], 0.645. Moreover, the PBM binding z-score in [13] was -0.0022; in assay [14] it was 0.353; in assay [15], 0.365; in assay [16], 0.166; in assay [17] it was 0.0769; in assay [18] it was 0.702. The figures for the PBM binding z-score in assay [19] and in assay [20] were 0.755 and 0.29, respectively.
Consider CAAACTAGGTCACGAAAGGTCACAGTCGAATGAC, for which the PBM binding z-score in assay [1] is 6.73; in assay [2], 7.6; in assay [3], 5.88; in [4], 6.82; in assay [5], 1.64; in assay [6] it was 6.62. Besides, the PBM binding z-score in assay [7] was found to be 10.1; in assay [8], 8.34; in assay [9], 6.6; in [10] it was 8.57; in assay [11], 8.61; in assay [12], 9.14. Moreover, the PBM binding z-score in assay [13] was 2.02; in [14] it was 1.37; in assay [15] it was 4.6; in assay [16] it was 6.61; in assay [17], 1.31; in assay [18], 7.03. Further, the values for the PBM binding z-score in assay [19] and in assay [20] were 2.46 and 5.7, respectively.
With CGAACGAGGGCATAAGTTGATAGCAAATGCCGAT, the PBM binding z-score in [1] was 0.0955; in assay [2] it was -0.0152; in assay [3], -0.319; in assay [4] it was 0.143; in assay [5], -0.74; in assay [6], 1.49. Also, the PBM binding z-score was determined as 1.93 in assay [7]; 2.59 in assay [8]; 0.799 in [9]; 2.34 in assay [10]; 2.66 in [11]; 1.67 in assay [12]. The PBM binding z-score in [13] is -0.0137; in assay [14], -0.0553; in [15], 0.0801; in assay [16], 0.19; in assay [17], 0.226; in [18], 0.129. Further, the PBM binding z-score in assay [19] is -0.269; in [20] it was 1.58.
Take CCTTGCGGGTCACTCCAGGTTATAGCATCGGAGT: the PBM binding z-score was 4.22 in assay [1]; 7.4 in assay [2]; 1.24 in [3]; 4.85 in assay [4]; -0.435 in assay [5]; 4.25 in assay [6]. Besides, the PBM binding z-score in [7] was 4.41; in [8], 4.41; in assay [9], 1.34; in assay [10] it was 3.35; in assay [11] it was 4.56; in [12], 4.95. The PBM binding z-score in assay [13] came to 0.399; in [14] it was 0.356; in [15], 1.54; in assay [16] it was 4.59; in assay [17], 0.258; in assay [18], 3.14. The results for the PBM binding z-score in [19] and in [20] were 0.115 and 3.11, respectively.
In the case of CCTGCTGGGCCACGAAAGGTCATTGATTCAGTGA, the PBM binding z-score in [1] worked out at 3.41; in assay [2], 5.49; in assay [3] it was 4.48; in assay [4] it was 4.19; in assay [5], 0.0525; in assay [6], 4.2. Besides, the PBM binding z-score in assay [7] is 1.59; in assay [8], 3.23; in assay [9], 0.385; in assay [10] it was 2.27; in assay [11], 1.93; in [12] it was 2.25. The PBM binding z-score is -0.596 in assay [13]; -0.339 in assay [14]; 5.05 in assay [15]; 5.52 in [16]; 1.38 in assay [17]; 5.76 in assay [18]. In addition, the PBM binding z-score in [19] is 2.23; in [20] it was 4.05.
Take GCTATTTGTTGAAAGGGCAACCGAATGATTCTCG: the PBM binding z-score in [1] was 0.484; in assay [2], 0.768; in assay [3], 0.386; in assay [4], 0.834; in [5] it was 0.261; in assay [6], 1.37. Besides, the PBM binding z-score in assay [7] stood at 0.764; in assay [8] it was 1.88; in assay [9], 0.957; in assay [10] it was 1.46; in assay [11], 0.563; in [12] it was 0.804. Moreover, the PBM binding z-score in assay [13] was found to be 0.209; in assay [14], 0.611; in assay [15], 1.53; in assay [16] it was 0.686; in [17], 0.462; in [18], 1.01. Further, the figures for the PBM binding z-score in assay [19] and in assay [20] were 1.45 and 1.98, respectively.
